This is part of a sample that, as a whole, favours compounds with a hit. Of some 83,000 tested, about 20% had one in any assay.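 Negative percent growth values reflect cell death: -40 means 40% of the cells present at the start died, and -100 means all died.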 A number with no mark means an inactive call. Active and inactive are the calls of the source. The calls were made as follows: active = growth percent below 10; inactive = the rest.
What was measured:
Assay in all cases: NCI-60 one-dose screen, 48 h (100 = growth as untreated, 0 = no growth, -100 = all killed)
Details in all cases: 10 µM unless noted
HCT-15 colon = test system: HCT-15 colon
HT29 colon = test system: HT29 colon
SNB-75 CNS = test system: SNB-75 CNS
SNB-19 CNS = test system: SNB-19 CNS
U251 CNS = test system: U251 CNS
PC-3 prostate = test system: PC-3 prostate
SK-MEL-5 melanoma = test system: SK-MEL-5 melanoma
UACC-62 melanoma = test system: UACC-62 melanoma
LOX IMVI melanoma = test system: LOX IMVI melanoma
SK-MEL-28 melanoma = test system: SK-MEL-28 melanoma
SK-MEL-2 melanoma = test system: SK-MEL-2 melanoma
EKVX NSCLC = test system: EKVX NSCLC
SN12C renal = test system: SN12C renal
TK-10 renal = test system: TK-10 renal
CAKI-1 renal = test system: CAKI-1 renal
A498 renal = test system: A498 renal
CCRF-CEM leukemia = test system: CCRF-CEM leukemia
MOLT-4 leukemia = test system: MOLT-4 leukemia
ACHN renal = test system: ACHN renal
UO-31 renal = test system: UO-31 renal

SMILES	growth (HCT-15 colon)	growth (HT29 colon)	growth (SNB-75 CNS)	growth (SNB-19 CNS)	growth (U251 CNS)	growth (PC-3 prostate)	growth (SK-MEL-5 melanoma)	growth (UACC-62 melanoma)	growth (LOX IMVI melanoma)	growth (SK-MEL-28 melanoma)	growth (SK-MEL-2 melanoma)	growth (EKVX NSCLC) [%]	growth (SN12C renal) [%]	growth (TK-10 renal) [%]	growth (CAKI-1 renal) [%]	growth (A498 renal)	growth (CCRF-CEM leukemia)	growth (MOLT-4 leukemia)	growth (ACHN renal)	growth (UO-31 renal)
CC(=O)c1ccc(N2C(=O)c3ccc(Oc4ccccc4)cc3C2=O)cc1	111%	104%	108%	105%	108%	91.2%	103%	98.9%	103%	111%	110%	94.1	98.4	105	101	91.5%	134%	115%	–	–
O=C(CCCCCCN1CC(=O)N2[C@@H](c3ccc(Cl)c(Cl)c3)c3[nH]c4ccccc4c3C[C@H]2C1=O)NO	92.3%	33.8%	6.3% (active)	54.3%	40.5%	25.7%	51.3%	35.2%	-55.2% (active)	52.4%	79.9%	64.6	60.8	40.3	48.7	86%	7.73% (active)	8.86% (active)	70.2%	–
C/C(=N\Nc1ccc([N+](=O)[O-])cn1)c1ccc(N)cc1	95.1%	101%	94.4%	95.9%	95.7%	94.1%	101%	99.1%	100%	113%	100%	109	94.8	105	101	82.4%	96.3%	-11.7% (active)	97.8%	–
COc1cc(C2CC(c3ccc(C)cc3)=NN2C=O)ccc1Oc1nc2c(c(=O)n(C)c(=O)n2C)n1C (stereo unspecified)	94.3%	72.6%	93%	67.2%	92.7%	74.3%	58.1%	94.5%	60.6%	106%	121%	80.1	–	113	79.2	76.9%	83.8%	–	88.1%	63.1%
CCCC(CCC)(C(N)=O)C(=O)O	105%	101%	104%	112%	106%	121%	110%	106%	93.5%	113%	120%	105	–	115	95.3	104%	103%	113%	103%	92.2%
CCCCOc1nc2ccc(C)cc2cc1/C=C/C(=O)/C=C(O)/C=C/c1cc2cc(C)ccc2nc1OCCCC	110%	101%	92.7%	96.2%	88.3%	99%	105%	87.6%	91.6%	107%	103%	102	111	102	98.1	116%	97.6%	98.8%	102%	–
CC(=O)Oc1c(Cl)c(Cl)c(Cl)c(Cl)c1Cl	95%	99.9%	80.1%	96.3%	94.7%	91.1%	102%	88%	93.1%	104%	90.1%	87.6	–	101	89.2	86.1%	83.2%	85.6%	95.8%	81.6%
NC(N)=N/N=C/c1cccc(Cl)c1Cl	82.7%	24%	63.8%	85.8%	73.3%	89.2%	85.6%	90.5%	76.4%	99.2%	106%	69.2	90.1	–	59.1	61.6%	52.7%	47.6%	84.2%	–
CN(C)CCNC(=O)n1cc(-c2ccncc2)c(-c2cc(O)cc(Cl)c2)n1	77.1%	88.5%	103%	106%	81.6%	112%	77.3%	36.4%	76.3%	35.2%	96.3%	107	91.9	92.6	109	82.2%	88%	86.4%	80.6%	–
COc1ccccc1CNCCCN1C(=O)c2ccc3c4c(ccc(c24)C1=O)C(=O)N(CCCCNCCCN)C3=O	74.6%	-20.1% (active)	53.9%	-70.3% (active)	-84.3% (active)	43.7%	-97.1% (active)	-68.7% (active)	-10% (active)	-19.4% (active)	-46.1% (active)	48.1	–	36.7	94.1	87.9%	2.26% (active)	–	28.1%	48.3%
N/N=C(\C(=N\N)c1ccccc1)c1ccccc1	104%	94.7%	86.4%	96.6%	104%	88.7%	101%	90.2%	97.3%	105%	98.7%	94	88.9	98.8	99.9	76.1%	–	81.2%	104%	–
COc1cnc2c(c1)C(=O)c1c-2n(CCCN2CCCC2)c(=O)c2cc(Cl)ccc12	39.4%	-72.8% (active)	19.2%	28.7%	20.1%	20.4%	14.7%	21.1%	12.5%	85.1%	65.2%	46.6	27.5	39.4	42.4	-9.2% (active)	-38.1% (active)	-24.4% (active)	7.7% (active)	–
C=CCOc1ccc2c(C)cc(=O)oc2c1	101%	94.9%	111%	122%	89%	93%	108%	105%	105%	113%	129%	106	115	91.9	97.9	71%	–	107%	108%	–
c1ccc(CCn2cccc2)nc1	119%	114%	95.1%	105%	103%	98.9%	109%	97.9%	98.6%	118%	101%	107	102	99.7	91.1	105%	105%	18.7%	104%	–
NS(=O)(=O)c1ccc(CCn2c(SCC(=O)N/N=C/c3cc4ccccc4[nH]3)nc3ccccc3c2=O)cc1	91.4%	39.2%	80%	58.6%	30.6%	40.2%	31.9%	53.3%	49.1%	88.3%	25.7%	85.3	–	102	82.5	102%	35%	–	93.9%	67%
Oc1ccccc1-c1nnc(COc2ccc(Cl)cc2Cl)o1	27.4%	60.3%	86.6%	53.5%	41.5%	47.8%	32.3%	25.1%	25.5%	68.9%	37.9%	31.1	52.6	63.7	41.5	89.9%	15.5%	19.5%	43.5%	–
O=C(O)c1ccccc1Oc1cc(-c2ccco2)nc(OCCN2CCOCC2)n1	101%	92.5%	92.4%	96.9%	113%	127%	99.9%	98.9%	99.5%	106%	100%	113	97.3	97.4	96.2	104%	94.2%	101%	107%	–

SMILES	growth (HCT-15 colon)	growth (HT29 colon)	growth (SNB-75 CNS)	growth (SNB-19 CNS)	growth (U251 CNS)	growth (PC-3 prostate)	growth (SK-MEL-5 melanoma)	growth (UACC-62 melanoma)	growth (LOX IMVI melanoma)	growth (SK-MEL-28 melanoma)	growth (SK-MEL-2 melanoma)	growth (EKVX NSCLC) [%]	growth (SN12C renal) [%]	growth (TK-10 renal) [%]	growth (CAKI-1 renal) [%]	growth (A498 renal)	growth (CCRF-CEM leukemia)	growth (MOLT-4 leukemia)	growth (ACHN renal)	growth (UO-31 renal)
COc1ccc(NC(=O)Cn2c(=O)sc3c(-c4ccc(Cl)cc4)cc(-c4ccc(Cl)cc4)nc32)cc1	93.3%	82.7%	89.5%	105%	103%	95.4%	98.6%	85.6%	91.1%	103%	107%	95.4	93.2	97.3	95.3	129%	112%	95%	102%	–
COc1ccc2c(c1)C1=NN(C(=O)CO)[C@H](c3ccc(OC(F)(F)F)cc3)[C@@H]1CC2	84.7%	92.3%	90.3%	93.4%	87.3%	72.9%	83.4%	76.3%	88.7%	121%	89.5%	94.3	99.6	162	116	94.4%	129%	86.9%	87.9%	–
CCc1onc(-c2ccc(OC)cc2)c1-c1ccccc1OCCN(CC)CC	98.2%	60.3%	60.9%	91.3%	93.9%	75.1%	81%	97.7%	71.9%	100%	94.9%	85.2	91.4	92.2	82.4	63.3%	75.6%	87.2%	92.9%	–
COc1cccc(/C(C)=N/NC(=O)CSc2nc3ccccc3c(=O)n2CCc2ccc(S(N)(=O)=O)cc2)c1	69.7%	2.6% (active)	42.1%	24.7%	-55.4% (active)	7.25% (active)	1.45% (active)	25.1%	26%	67.5%	30%	96.9	39.6	32.3	70.5	72.1%	–	14.4%	85%	–
Cc1ccc(C(=O)CC(=O)C(F)(F)C(F)(F)C(F)(F)F)s1	105%	110%	96%	104%	108%	92.8%	106%	96.6%	104%	110%	113%	94.6	96.4	118	99.2	112%	103%	109%	110%	–
CCN(CC)c1ccc(/C=N/NC(=O)c2ccc(S(C)(=O)=O)cc2)c(O)c1	28.5%	21.8%	55.2%	32%	20.6%	49.2%	-2.99% (active)	-18.5% (active)	9.68% (active)	27.2%	19.5%	15.5	–	30.5	20.4	45.3%	6.94% (active)	2.7% (active)	17.1%	-1.73% (active)
Oc1c(C(Nc2ccccc2Br)c2ccccc2)ccc2cccnc12 (stereo unspecified)	26.5%	24%	60.4%	31.7%	12.9%	48.6%	2.41% (active)	-26.3% (active)	10.5%	39.2%	12.1%	23.4	24.7	30.3	13.2	47.7%	17.3%	4.89% (active)	13.5%	–
CC(C)(C)c1ccc(C(=O)Nc2sc3cc(O)ccc3c2C(N)=O)cc1	43.9%	23.8%	95.9%	94.1%	77.5%	79.2%	96.6%	104%	23.3%	87.5%	114%	94.6	–	133	77.3	107%	50%	–	74.1%	65.6%
O=C(Nc1ccc(-n2ccc3c(NC(=O)c4ccccc4)nccc32)cc1)c1ccc(N2CCOCC2)c(C(F)(F)F)c1	20%	2.44% (active)	23.5%	44.6%	14.4%	35.7%	23.7%	49.4%	13.4%	25.3%	21%	65.6	41.8	27.6	25.6	68.9%	26.9%	30.5%	32.5%	–
COc1ncnc2[nH]cc(CN3CCN(c4ccc(F)cc4)CC3)c12	104%	91.2%	100%	102%	99.2%	100%	103%	106%	106%	114%	103%	97.9	102	–	98.8	80%	–	105%	104%	94.3%
C/C(=N\NC(=O)CSc1nc2ccccc2c(=O)n1CCc1ccc(S(N)(=O)=O)cc1)c1ccc(Br)cc1	94.7%	44.7%	84.7%	63.9%	8.33% (active)	44.9%	61.5%	79%	63.3%	79.7%	80.4%	88.2	–	106	79.8	97.5%	76.7%	55.3%	93.6%	78.3%
CC(C)N(C(=S)SSC(=S)N(C(C)C)C(C)C)C(C)C	97.7%	88.1%	102%	109%	94.5%	86.4%	109%	105%	97.1%	100%	109%	110	–	100	85.8	97.8%	87.5%	105%	98.2%	80.3%
O=C(CSc1nnc(Cc2ccccc2Nc2c(Cl)cccc2Cl)n1-c1ccccc1)N1N=C(c2ccc3ccccc3c2)CC1c1ccc(Cl)cc1 (stereo unspecified)	98.9%	86.2%	81%	95.1%	98.3%	87.1%	104%	87.6%	94%	112%	103%	93.5	–	95.5	92.7	102%	113%	98.4%	109%	80%
Nc1c(C(=O)C[C@@H](N)CO)ccc2c1C(=O)CCO2	6.97% (active)	-3.16% (active)	86.2%	27.4%	16.7%	57%	60.8%	30.5%	-61.7% (active)	39.1%	46.8%	97.8	32.7	–	29.8	-37.5% (active)	20.6%	33.4%	45.6%	45.5%
CCc1c(C)c2ccc(O)c(-c3cc(-c4ccccc4)c(C#N)c(=O)[nH]3)c2oc1=O	96.5%	125%	52.7%	108%	100%	107%	94.7%	77.3%	93.1%	107%	117%	101	–	124	70	116%	103%	–	103%	62.9%
COc1ccc(/C(C)=N/NC(=O)c2ccc(S(C)(=O)=O)cc2)cc1OC	97.9%	117%	85.9%	105%	104%	99.3%	106%	102%	106%	105%	101%	96.3	100	102	91.6	94.1%	115%	71.1%	108%	–
